Source: PubChem BioAssay AID504357 (The Scripps Research Institute Molecular Screening Center, 2011)
The campaign covered roughly 340,000 compounds. About 700 (0.21%) were called active. What follows is part of a selection rich in actives, with near analogues and random picks from the rest. Values without a mark were called inactive. Cut-off read from the data, not from the text of the source: active = inhibition above about 22% (passing the limit was not always enough); inactive = the rest.

Molecular target: Mu-type opioid receptor (Homo sapiens) + Delta-type opioid receptor (Homo sapiens) (UniProt P35372+P41143)
Sequence (P35372 whole entry, looked up): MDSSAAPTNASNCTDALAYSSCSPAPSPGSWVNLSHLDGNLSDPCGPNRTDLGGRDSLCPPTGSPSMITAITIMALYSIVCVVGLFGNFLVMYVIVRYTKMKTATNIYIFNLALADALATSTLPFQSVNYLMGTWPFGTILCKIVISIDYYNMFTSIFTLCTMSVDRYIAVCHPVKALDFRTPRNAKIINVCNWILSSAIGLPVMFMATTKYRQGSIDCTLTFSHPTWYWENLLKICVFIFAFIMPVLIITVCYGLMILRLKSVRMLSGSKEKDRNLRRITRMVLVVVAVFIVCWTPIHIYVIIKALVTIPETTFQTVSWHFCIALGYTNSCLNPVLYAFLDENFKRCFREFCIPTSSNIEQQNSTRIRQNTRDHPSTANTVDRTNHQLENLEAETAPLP
Sequence (P41143 whole entry, looked up): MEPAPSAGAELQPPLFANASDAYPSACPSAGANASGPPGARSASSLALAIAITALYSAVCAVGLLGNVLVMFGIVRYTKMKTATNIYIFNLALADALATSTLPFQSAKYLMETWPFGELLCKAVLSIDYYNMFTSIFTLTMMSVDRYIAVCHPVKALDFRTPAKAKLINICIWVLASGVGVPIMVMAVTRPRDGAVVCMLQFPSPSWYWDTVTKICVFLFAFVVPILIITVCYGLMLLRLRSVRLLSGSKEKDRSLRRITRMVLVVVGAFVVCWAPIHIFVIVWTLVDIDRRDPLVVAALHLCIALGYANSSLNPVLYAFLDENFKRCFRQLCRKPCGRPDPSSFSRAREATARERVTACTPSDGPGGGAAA
Experiment: inverse agonists of MOR-DOR heterodimerization, primary screen, cell-based, luminescence (AID 504357);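 note: 0% = cells with DMSO and 100% = wells without cells with DMSO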
Settings: cell-based MOR-DOR heterodimer luminescence, inverse agonism; at 9.3 µM; hits give high values

| Compound | inhibition |
| --- | --- |
| CC1CN(S(=O)(=O)c2ccc(C(=O)NN3CCN(C)CC3)cc2)CC(C)O1 (stereo unspecified) | -5.71% |
| O=C(CCc1[nH]c2ccccc2c1Sc1ccccc1)N(CCO)CCO | 8.56% |
| COc1cc(C2C(N3C(=O)c4ccccc4C3=O)C(=O)N2c2ccc(C)c(C)c2)cc(OC)c1OC (stereo unspecified) | 8.56% |
| COC(=O)c1cccc(C(=O)N2CCCC(Nc3ccc4c(c3)OCCO4)C2)c1 (stereo unspecified) | -2.83% |
| COc1ccc(NC(=O)CCn2ccnc2)c(OC)c1 | 9.95% |
| O=[N+]([O-])/C=C/c1ccc2c(ccn2Cc2ccccc2)c1 | 38.9% (active) |
| Cc1cccc(-n2c(SCC(N)=O)nc3c(c2=O)C2(CCCCC2)Cc2ccccc2-3)c1 | -5.65% |
| CN(C)CCn1c2c(c(SCC(=O)NCc3ccccc3)nc1=O)CCC2 | -0.58% |
| O=S(=O)(c1cnccc1N1CCN(/N=C/c2ccc(Br)cc2)CC1)N1CCCCC1 | 6.92% |
| O=S(=O)(c1ccc(Br)cc1)n1ccc2ccccc21 | -60.1% |
| O=C(O)CCN1C(=O)CC2(CCCCC2)C1=O | 14.8% |
| CC(c1cccnc1)N(CCN(C)C)C(=O)Nc1ccc(Cl)c(Cl)c1 (stereo unspecified) | -197% |
| CCn1cc(CCC(=O)NCc2ccc(F)cc2)c2ccccc21 | -13.5% |
| O=C(c1cc2ccccc2s1)N1CCN(c2ccccn2)CC1 | 5.35% |
| CCOCCCNC(=O)C(NC(=O)Cc1c[nH]c2ccccc12)c1ccc(OC)cc1 (stereo unspecified) | 12.1% |
| CCN(CCCNC(=O)C1CCN(S(=O)(=O)c2cnc[nH]2)CC1)c1ccccc1 | -0.9% |
| O=C(CN1CCCSc2ccccc21)N1CCN(S(=O)(=O)c2cccc(F)c2)CC1 | 9.06% |
| Cc1nc2c(-c3ccc(F)cc3)c(C)nn2c(C)c1CCC(=O)N1CCN(c2ccccn2)CC1 | 8.06% |
| O=S(=O)(c1ccc(Br)c2ccccc12)N1CCOCC1 | 15.2% |
| O=C1NC(=O)C(CCc2ccccc2)(c2ccccc2)N1 (stereo unspecified) | 16.3% |
| Cc1cccc(-n2c(Cc3cc(=O)[nH]c(=O)[nH]3)nnc2SCC(=O)Nc2cccc(C(F)(F)F)c2)c1 | -3.78% |
| CCOc1cc(NS(=O)(=O)c2ccc(OC)cc2)c(OCC)cc1NC(C)=O | -4.39% |
| Cc1cc(C)cc(N)c1 | 14.8% |

| Compound | inhibition |
| --- | --- |
| COc1cccc(CNC(=O)C2CCCN(S(=O)(=O)N3CC(C)CC(C)C3)C2)c1 (stereo unspecified) | 16% |
| COc1c(C=O)c(CCN(C)C(=O)c2ccc(F)cc2)cc2c1OCO2 | 9.88% |
| Cc1ccc2nc(SCc3nnc(-c4ccccc4[N+](=O)[O-])o3)c(C#N)cc2c1 | 13% |
| O=C1C(=O)N(c2ccccc2)c2ccccc21 | 47.8% (active) |
| COc1cc(C(=O)OC(C)C(=O)NCC2CCCCC2)cc(NC(=O)c2ccco2)c1OC (stereo unspecified) | -157% |
| Cc1ccsc1C(=O)NCCc1ccco1 | 7.66% |
| CSCCC(NC(=O)COc1ccccc1)C(=O)OCc1ccc(Cl)cc1 (stereo unspecified) | -17.1% |
| Cc1ccc(S(=O)(=O)NC[C@H]2O[C@@H](n3cnc4c(N)ncnc43)[C@H](O)[C@@H]2O)s1 | 16.3% |
| Cc1ccc(NC(=O)CN2CCCCC2)c2c1CC(C)(C)O2 | -2.22% |
| O=C(CC(=O)c1cccnc1)c1ccccc1 | 13.2% |
| CC[C@]1(C(=O)OC)[C@H]2C(=O)N(Cc3ccccc3)C(=O)[C@H]2[C@H]2CN=C(SCc3ccc(Cl)cc3)N21 | -1.44% |
| N#Cc1cccc(NC(=O)CCC2CCCC2)c1 | -3.46% |
| COc1ccc(CC(=O)OC(C)C(=O)Nc2ccc(S(N)(=O)=O)cc2)cc1 (stereo unspecified) | 6.12% |
| OCC[C@H]1C[C@H](O)[C@@H](O)[C@]2(CCCCO2)O1 | 1.27% |
| COc1cc(/C=C/C(=O)N2CCc3ccccc3C2)cc(OC)c1OC | 15.2% |
| CNS(=O)(=O)c1ccc(N2CCCC2=O)c([N+](=O)[O-])c1 | -2.31% |
| Cc1ccc(S(=O)(=O)N(C)c2ccc(OCC(=O)NC3=NCCS3)cc2)cc1 | 7.13% |
| COC(=O)Cc1ccc(NC(=S)NCc2ccccc2)cc1 | 5.98% |
| COc1cccc(C(CC(=O)NCCN2CCOCC2)NS(=O)(=O)c2ccc(C)cc2)c1OC (stereo unspecified) | 4.11% |
| Cc1ccc(NC(=S)Nc2ccc(F)cc2)cc1 | 9.82% |
| CSCCC(NC(=O)COc1ccccc1)C(=O)OCCOc1ccc(Br)cc1 (stereo unspecified) | -28.3% |
| Cc1ccccc1NC(=O)CSC1=NCCN1 | 6.55% |
| O=C(O)c1ccc(S(=O)(=O)N2CCOCC2)o1 | -0.55% |

| Compound | inhibition |
| --- | --- |
| Cc1cccc2c1N(CCOc1ccccc1)C(=O)C2=O | 55.7% (active) |
| CCOC(=O)N1CCN(C(=O)c2ccccc2N(Cc2ccccc2)S(=O)(=O)c2ccc(OC)cc2)CC1 | -2.13% |
| CCCCCC(=O)NC(=S)NNC(=O)c1ccc([N+](=O)[O-])cc1 | -3.86% |
| CCc1cccc(C)c1NS(=O)(=O)c1cc(Br)cnc1N | -50.1% |
| Cc1cccc(N=Nc2c(O)[nH]c3ccc(F)cc23)c1 | 33% (active) |
| Cc1ccc(NNC(=O)c2cccs2)cc1Cl | 53.4% (active) |
| Cc1ccc(-n2nc(-c3ccco3)cc2C(=O)NCc2cccnc2)cc1 | 10.7% |
| COc1ccc(N2CC(NS(=O)(=O)c3ccc4ccccc4c3)CC2=O)cc1 (stereo unspecified) | 7.42% |
| Cc1ccc2c(c1)C(O)(CC(=O)c1cccc(-n3cccc3)c1)C(=O)N2 (stereo unspecified) | 17.9% |
| COC(=O)c1cc2occc2n1Cc1nc(-c2ccccc2C)oc1C | -3.9% |
| CCCOC(=O)Cc1c(O)c2ccccc2[nH]c1=O | 15.1% |
| CC(C)(C)c1nnc(NC(=O)C2c3ccccc3Oc3ccccc32)s1 | -37% |
| COc1ccc(NC(=O)CSc2nnc(Cc3ccccc3)c(=O)n2N)cc1 | 4.15% |
| COc1ccccc1CN1CCCC(N2CCN(c3ccc(F)cc3)CC2)C1 (stereo unspecified) | 8.79% |
| Cc1nccn1CCC1CCCCN1C(=O)CCc1nnc(-c2ccsc2)o1 (stereo unspecified) | 11.7% |
| Cc1cc(C)cc(NC(=O)C2CCCN2S(=O)(=O)c2cccc3cccnc23)c1 (stereo unspecified) | 7.78% |
| CCN1C[C@@H]2[C@@H]3C(=O)N(Cc4ccccc4)C(=O)[C@@H]3[C@](C)(C1=O)N2C(=O)c1ccc(C(C)(C)C)cc1 | 0.58% |
| Cn1ccs/c1=N\S(=O)(=O)c1ccc(C(C)(C)C)cc1 | 4.78% |
| COc1ccc(-c2ccc(CNCCCN3CCOCC3)o2)cc1Cl | -3.74% |
| O=C(NC1CCCCCCC1)c1cccs1 | -15.7% |
| Cc1cc(OC(=O)c2ccccc2)c([N+](=O)[O-])c(=O)[nH]1 | -3.39% |
| COC(=O)c1scc(C)c1NC(=O)CSc1ccc(Cl)cc1 | 0.66% |
| CC1CC2=C(CC1/C=N/NC(N)=S)C(C)(C)CCC2 (stereo unspecified) | -16.2% |

| Compound | inhibition |
| --- | --- |
| Cc1ccc2c(c1)-c1c(ssc1=S)C(C)(C)N2C(=O)CN1C(=O)c2ccccc2C1=O | 11.6% |
| N#C/C(=C/c1ccc(Cl)cc1)NC(=O)c1ccccc1 | -2.56% |
| O=C1C(Cl)=C(N2CCOCC2)C(=O)N1c1ccccc1 | 7.3% |
| Cc1ccc(Cc2nnc(SCC(=O)Nc3ccc(C)cc3C)[nH]c2=O)cc1 | -25.8% |
| COc1cc(C(C)=O)ccc1OC(=O)CN1C(=O)c2ccccc2C1=O | 17.3% |
| Cc1cccc(NC(=O)Cc2ccc(Br)cc2)n1 | 2.04% |
| Cc1cccc(CC2(O)C(=O)Nc3ccccc32)n1 (stereo unspecified) | 15.9% |
| COC(=O)Cc1c(-c2[nH]c3ccccc3c2CC(=O)OC)[nH]c2ccccc12 | 42.2% (active) |
| Cc1ccc(Nc2nnc(SC(C)C(=O)NC3CC3)s2)cc1 (stereo unspecified) | 5.95% |
| O=C1C(Cc2ccc(O)cc2)NC(=S)N1Cc1ccccc1 (stereo unspecified) | 17.3% |
| COCC(C)OC(=O)c1c(N)n(CCCN2CCOCC2)c2nc3ccccc3nc12 (stereo unspecified) | 10.3% |
| COC(=O)CSc1nc2c(c(C3CC=CCC3)c1C#N)CCC2 (stereo unspecified) | 0.33% |
| CCN(CC)C(=O)CN(c1cccc(OC)c1)S(=O)(=O)c1ccc(C)cc1 | 13% |
| Cc1cc(C)c(S(=O)(=O)N2CCC(C(=O)OCc3c(C)noc3C)CC2)c(C)c1 | 6.69% |
| FC(F)(F)C1CCCN(c2nsc3ccccc23)C1 (stereo unspecified) | 11.2% |
| O=C1c2ccccc2C(=O)N1c1ccccc1S(=O)C(F)(F)F (stereo unspecified) | 1.53% |
| Cn1nc([N+](=O)[O-])nc1Sc1ccc(C(C)(C)C)cc1 | -22.7% |
| Cc1cccc(C2c3[nH]c4ccccc4c3CCN2C(=O)c2cc(-c3cccn3C)n[nH]2)n1 (stereo unspecified) | -17.1% |
| Cc1ccccc1NC(=O)c1cc(S(=O)(=O)N2CCOCC2)cs1 | 4.89% |
| Cc1cc(Cl)c2oc(C(=O)N(C)C(C)c3ccccn3)c(C)c2c1 (stereo unspecified) | -14% |
| CCCNC(=O)N1CCN(C(=O)NCCC)CC1 | -0.22% |
| COC(=O)[C@H]1Cc2cnoc2C[C@]1(C)C(=O)O | 8.29% |
